Measured values published in PubChem BioAssay.
Active and inactive are the calls of the source.

Tests used:
[1] = test system: Wnt5a (protein binding on small-molecule microarray); experiment: Wnt5a binders on small-molecule microarray, primary screen, biophysical, 635/667 nm fluorescence (AID 1142); settings: 635 nm fluorescence, higher = more signal;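 note: fluorescence read at 667 nm with signal to noise per printed feature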
[2] = cell viability in Huh7 cells, primary screen, cytotoxicity control for HCV replication inhibitor project, CellTiter-Glo luminescence, basal, 48 h (AID 1143); settings: Huh7 HCV replicon, higher = more signal, called active from +8 up or from −8 down;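 note: Huh7 hepatoma cells carrying a hepatitis C replication reporter with no stimulus; test concentration not given here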
[3] = CREB reporter modulators without forskolin, primary screen, cell-based, PC12, CRE-LacZ reporter, unstimulated (AID 1145); settings: no forskolin, luminescence, 4.5 h, higher = more signal, called active from +8 up or from −8 down
[4] = CREB reporter modulators under forskolin, primary screen, cell-based, PC12, CRE-LacZ reporter, forskolin-stimulated (AID 1146); settings: luminescence, 4.5 h, higher = more signal, called active from +8 up or from −8 down;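 note: PC12 cells with 6xCRE LacZ reporter stimulated by forskolin 10 µM; beta-galactosidase reporter signal reflecting CREB driven transcription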
[5] = biological target: Streptavidin (Streptomyces avidinii) (UniProt P22629); experiment: streptavidin binders on small-molecule microarray, primary screen, artefact control for SMM compound annotation, biophysical, 635/667 nm fluorescence (AID 1147); settings: streptavidin binding, higher = more signal;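 note: signal reflects streptavidin binding to arrayed compounds as a control protein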
[6] = small-molecule binders of probe aInhba, primary screen, biochemical, small-molecule microarray, 635/667 nm fluorescence (AID 1148); settings: higher = more signal;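 note: score merges 667nm spot fluorescence with signal-to-noise for antibody binding to printed compounds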
[7] = biological target: Torsin-1A (Homo sapiens) (UniProt O14656); experiment: torsin A binders from cell lysate, primary screen, small-molecule microarray, wild-type, 635/667 nm (AID 1149); settings: COS7 hTOR1A-WT lysate, 635 nm fluorescence, higher = more signal
[8] = biological target: Torsin-1A (Homo sapiens) (UniProt O14656); experiment: small-molecule binders of mutant TOR1A in lysate, primary screen, cell lysate, small-molecule microarray, COS7 lysate, 635/667 nm fluorescence (AID 1150); settings: COS7 hTOR1A mutant lysate, 635 nm fluorescence, higher = more signal;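 note: score pools 667 nm emission and signal to noise measuring lysate protein binding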
[9] = test system: Sonic hedgehog protein (Shh); experiment: small-molecule binders of Shh protein, primary screen, biochemical, small-molecule microarray, 635/667 nm fluorescence (AID 1151); settings: small-molecule microarray binding, 635 nm fluorescence; higher = more signal;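 note: Shh protein binding to compounds spotted on small-molecule microarray slides; score combines spot fluorescence intensity with signal-to-noise across triplicate slides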
[10] = E. coli DRC41 culture turbidity changes, primary screen, E. coli filamentation inducer project, strain DRC41, OD650, 48 h (AID 1152);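 note: E. coli MC1000 strain DRC41 lacking acrAB efflux pump and sulA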; settings: E. coli DRC41 (acrAB sulA), higher = more signal, called active from +8 up or from −8 down
[11] = small-molecule binders of probe aLefty1, primary screen, biochemical, small-molecule microarray, 635/667 nm fluorescence (AID 1153); settings: higher = more signal;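 note: score merges spot fluorescence with signal-to-noise ratio from the scanned slide images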
[12] = PSAC antagonists in infected red cells, primary screen, cell-based, P. falciparum Indochina, OD700, 1 h (AID 1154); settings: P. falciparum Indochina infected RBC osmotic lysis, higher = more signal, called active from +8 up or from −8 down
[13] = PSAC antagonists in infected red cells, primary screen, cell-based, P. falciparum Indochina, OD700, 2 h (AID 1155);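 note: lysis reports solute entry through the parasite surface anion channel PSAC; channel blockers reduce lysis of infected cells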; settings: P. falciparum Indochina infected erythrocytes, osmotic lysis OD700; higher = more signal, called active from +8 up or from −8 down
[14] = osmotic lysis modulators in infected erythrocytes, primary screen, PSAC antagonist project, cell-based, P. falciparum Indochina, OD700, 3 h (AID 1156); settings: higher = more signal, called active from +8 up or from −8 down
[15] = PSAC antagonists in infected red cells, primary screen, cell-based, P. falciparum Indochina, OD700, 18 h (AID 1157); settings: P. falciparum Indochina infected erythrocytes, osmotic lysis OD700, 18 h; higher = more signal, called active from +8 up or from −8 down
[16] = modulators of S6 phosphorylation in cells, primary screen, cell-based, A549, cytoblot, luminescence, serum-stimulated (AID 1158); settings: A549 phospho-S6 cytoblot, 5 h, higher = more signal;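 note: serum-stimulated A549 lung adenocarcinoma cells; signal is phosphorylated S6 detected by cytoblot immunostaining with HRP secondary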
[17] = biological target: NADPH oxidase 2 (Homo sapiens) (UniProt P04839); experiment: NOX2-dependent H2O2 signal modulators, primary screen, NOX inhibitor project, cell-based, HEK293-NOX2, PMA-stimulated, Amplex Red fluorescence (AID 1159); settings: 45 min, higher = more signal, called active from +8 up or from −8 down; note: test concentration not given here
[18] = biological target: NADPH oxidase 4 (Homo sapiens) (UniProt Q9NPH5); experiment: NOX4-dependent H2O2 signal modulators, primary screen, NOX inhibitor project, cell-based, HEK293-NOX4, tetracycline-induced, Amplex Red fluorescence (AID 1160); settings: 45 min, higher = more signal, called active from +8 up or from −8 down
[19] = biological target: NADPH oxidase 5 (Homo sapiens) (UniProt Q96PH1); experiment: NOX5-dependent H2O2 signal modulators, primary screen, NOX inhibitor project, cell-based, HEK293-NOX5, Amplex Red fluorescence (AID 1161); settings: HEK293-NOX5, ionomycin, 45 min, higher = more signal
Sequence of NADPH oxidase 5 (Homo sapiens) (Q96PH1 whole entry, looked up): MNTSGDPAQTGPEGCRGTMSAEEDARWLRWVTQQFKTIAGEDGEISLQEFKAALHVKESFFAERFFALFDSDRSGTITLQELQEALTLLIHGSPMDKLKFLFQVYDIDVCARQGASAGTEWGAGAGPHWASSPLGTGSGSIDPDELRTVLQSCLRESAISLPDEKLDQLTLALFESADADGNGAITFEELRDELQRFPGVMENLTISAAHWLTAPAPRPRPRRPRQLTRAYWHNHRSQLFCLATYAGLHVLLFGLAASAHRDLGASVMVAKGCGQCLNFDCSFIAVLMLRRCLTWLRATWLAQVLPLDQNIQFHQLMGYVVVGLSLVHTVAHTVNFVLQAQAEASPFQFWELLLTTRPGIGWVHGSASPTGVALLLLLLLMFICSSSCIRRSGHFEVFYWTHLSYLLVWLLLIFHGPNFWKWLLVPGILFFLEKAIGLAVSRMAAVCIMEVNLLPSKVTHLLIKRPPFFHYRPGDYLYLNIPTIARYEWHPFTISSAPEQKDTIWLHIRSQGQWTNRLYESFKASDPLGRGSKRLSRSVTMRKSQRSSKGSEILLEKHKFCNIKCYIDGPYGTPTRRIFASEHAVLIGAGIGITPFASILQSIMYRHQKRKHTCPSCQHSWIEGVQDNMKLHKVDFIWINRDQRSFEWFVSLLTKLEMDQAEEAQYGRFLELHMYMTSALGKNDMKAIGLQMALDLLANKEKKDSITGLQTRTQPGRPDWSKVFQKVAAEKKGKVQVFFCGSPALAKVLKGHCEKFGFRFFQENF

Sequence of Streptavidin (Streptomyces avidinii) (P22629 whole entry, looked up): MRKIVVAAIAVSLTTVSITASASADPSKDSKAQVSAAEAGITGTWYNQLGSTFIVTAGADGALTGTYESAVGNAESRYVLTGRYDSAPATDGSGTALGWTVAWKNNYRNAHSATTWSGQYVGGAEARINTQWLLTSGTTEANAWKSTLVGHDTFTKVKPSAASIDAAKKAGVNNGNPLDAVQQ
Sequence of NADPH oxidase 2 (Homo sapiens) (P04839 whole entry, looked up): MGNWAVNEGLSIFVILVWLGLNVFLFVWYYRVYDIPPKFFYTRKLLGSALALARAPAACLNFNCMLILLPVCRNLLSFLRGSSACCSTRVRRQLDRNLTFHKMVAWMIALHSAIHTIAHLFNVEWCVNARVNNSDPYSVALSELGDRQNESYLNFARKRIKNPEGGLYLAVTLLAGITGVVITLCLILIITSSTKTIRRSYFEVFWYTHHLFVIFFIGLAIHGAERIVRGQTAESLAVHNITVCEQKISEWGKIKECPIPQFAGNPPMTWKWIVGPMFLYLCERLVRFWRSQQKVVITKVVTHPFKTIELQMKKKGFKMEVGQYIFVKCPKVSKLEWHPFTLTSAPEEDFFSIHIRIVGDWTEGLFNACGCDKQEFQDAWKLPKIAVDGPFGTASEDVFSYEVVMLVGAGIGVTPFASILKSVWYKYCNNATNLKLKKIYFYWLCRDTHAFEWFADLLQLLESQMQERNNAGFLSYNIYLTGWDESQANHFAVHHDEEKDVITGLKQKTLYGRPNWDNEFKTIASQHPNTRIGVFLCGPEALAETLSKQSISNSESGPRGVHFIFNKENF
Sequence of Torsin-1A (Homo sapiens) (O14656 whole entry, looked up): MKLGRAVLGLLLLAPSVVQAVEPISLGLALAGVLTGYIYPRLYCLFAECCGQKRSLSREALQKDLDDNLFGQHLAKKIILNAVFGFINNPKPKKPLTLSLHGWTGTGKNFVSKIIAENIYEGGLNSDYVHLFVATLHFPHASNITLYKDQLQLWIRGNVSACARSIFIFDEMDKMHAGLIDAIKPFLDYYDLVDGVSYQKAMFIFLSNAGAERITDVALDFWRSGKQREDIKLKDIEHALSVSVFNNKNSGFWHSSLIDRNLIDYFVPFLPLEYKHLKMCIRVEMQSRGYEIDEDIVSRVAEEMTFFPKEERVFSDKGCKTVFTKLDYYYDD
Sequence of NADPH oxidase 4 (Homo sapiens) (Q9NPH5 whole entry, looked up): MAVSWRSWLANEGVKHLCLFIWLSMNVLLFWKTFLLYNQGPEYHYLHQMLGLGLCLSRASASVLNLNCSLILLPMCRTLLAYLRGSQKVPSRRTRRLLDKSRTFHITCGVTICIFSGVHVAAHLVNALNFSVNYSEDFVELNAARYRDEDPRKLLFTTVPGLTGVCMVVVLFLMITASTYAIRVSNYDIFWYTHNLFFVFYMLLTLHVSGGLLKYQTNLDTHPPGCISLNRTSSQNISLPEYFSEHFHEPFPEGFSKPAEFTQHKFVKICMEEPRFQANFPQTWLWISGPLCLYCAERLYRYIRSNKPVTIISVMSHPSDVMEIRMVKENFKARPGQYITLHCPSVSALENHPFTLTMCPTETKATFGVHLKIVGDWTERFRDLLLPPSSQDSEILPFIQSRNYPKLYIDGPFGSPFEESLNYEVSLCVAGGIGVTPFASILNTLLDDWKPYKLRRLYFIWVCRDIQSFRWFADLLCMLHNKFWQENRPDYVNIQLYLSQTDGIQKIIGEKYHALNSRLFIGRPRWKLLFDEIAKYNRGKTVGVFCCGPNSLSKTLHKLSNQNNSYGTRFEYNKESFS

SMILES	composite z-score [1]	z-score [2]	z-score [3]	z-score [4]	composite z-score [5]	composite z-score [6]	composite z-score [7]	composite z-score [8]	composite z-score [9]	z-score [10]	composite z-score [11]	z-score [12]	z-score [13]	z-score [14]	z-score [15]	z-score [16]	z-score [17]	z-score [18]	z-score [19]
O=C1O[C@@H](c2ccccc2)[C@@H](c2ccccc2)N2[C@@H](c3ccc(O)cc3)[C@]3(C(=O)Nc4ccc(C#CC5(O)CCCCCC5)cc43)[C@@H](C(=O)Nc3nc4ccccc4s3)[C@H]12	0.285	-2.23 (inactive)	0.204 (inactive)	-0.908 (inactive)	1.99	-0.438	0.752	0.757	0.741	1.74 (inactive)	0.271	0.733 (inactive)	-0.232 (inactive)	0.445 (inactive)	-0.713 (inactive)	1.16	1.62 (inactive)	-1.27 (inactive)	1.96
C=CCNC(=O)[C@H]1[C@@H]2C(=O)O[C@@H](c3ccccc3)[C@@H](c3ccccc3)N2[C@@H](c2ccccc2OCCO)[C@]12C(=O)N(C(=O)OCCOC)c1ccc(C#CCNC(N)=O)cc12	-0.0103	-1.76 (inactive)	-0.471 (inactive)	0.948 (inactive)	0.98	0.026	0.661	0.296	0.633	1.8 (inactive)	0.178	2.13 (inactive)	-0.0443 (inactive)	0.391 (inactive)	-1.3 (inactive)	1.78	1.76 (inactive)	1.35 (inactive)	-0.971
Cc1ccc(S[C@]2(C(=O)NCCCN(C)C)CC(=O)N(C3CCCCC3)[C@@H]2c2ccc(CO)cc2I)cc1	-0.056	-6.58 (inactive)	-0.0243 (inactive)	1.42 (inactive)	-0.806	-0.128	0.0029	0.0812	0.0709	1.16 (inactive)	0.0919	14 (active)	1.35 (inactive)	1.39 (inactive)	-1.07 (inactive)	1.72	-4.81 (inactive)	-1.42 (inactive)	0.549
C=CCOC(=O)[C@@H]1[C@H]2C(=O)O[C@H](c3ccccc3)[C@H](c3ccccc3)N2[C@H](c2ccc(OCCOC(=O)[C@H]3C[C@H]4C(=O)N5CCC[C@H]5C(=O)N4[C@H]3c3ccc(O)cc3)cc2)[C@@]12C(=O)Nc1ccccc12	1.32	-3.23 (inactive)	-0.402 (inactive)	-1.32 (inactive)	0.239	1.03	0.885	0.283	1.68	2.34 (inactive)	0.244	3.21 (inactive)	0.288 (inactive)	-2.79 (inactive)	-1.39 (inactive)	0.557	1.56 (inactive)	0.0128 (inactive)	2.16
COc1ccc(-c2ccccc2[C@@H]2N[C@H](C(=O)O)CC[C@H]2C)cc1	-0.053	-1.45 (inactive)	1.01 (inactive)	-0.902 (inactive)	0.376	-0.109	0.69	0.272	0.289	0.522 (inactive)	-0.147	0.908 (inactive)	0.443 (inactive)	1.42 (inactive)	-0.0201 (inactive)	0.305	0.653 (inactive)	-1.28 (inactive)	-0.431
CC(=O)Nc1ccc([C@H]2[C@H](C)CC[C@H]3C(=O)N4[C@@H](CC[C@@H](C)[C@@H]4c4ccc(NC(C)=O)cc4)C(=O)N32)cc1	0.165	-0.446 (inactive)	3.09 (inactive)	-0.876 (inactive)	0.627	0.0275	1.17	0.283	1.34	-0.929 (inactive)	-0.045	1.91 (inactive)	0.586 (inactive)	0.699 (inactive)	0.32 (inactive)	-0.164	0.0427 (inactive)	1.25 (inactive)	0.198
CO[C@H]1O[C@H](CO)[C@@H](OC(=O)Nc2ccc(Oc3ccccc3)cc2)[C@H](OC(=O)Nc2ccccc2-c2ccccc2)[C@H]1OC(=O)Nc1ccccc1-c1ccccc1	0.595	-6.08 (inactive)	-0.0017 (inactive)	-1.31 (inactive)	1.25	0.268	0.445	0.517	1.24	1.38 (inactive)	0.371	2.14 (inactive)	0.647 (inactive)	0.55 (inactive)	-1.37 (inactive)	-0.151	1.95 (inactive)	-0.7 (inactive)	0.176
C=CCc1cccc([C@@H]2[C@@H](C)CC[C@H]3C(=O)N4[C@H](c5cccc(CC=C)c5)[C@@H](C)CC[C@H]4C(=O)N23)c1	0.205	-3.75 (inactive)	3.64 (inactive)	-0.353 (inactive)	0.898	0.0968	0.392	0.203	0.946	0.0258 (inactive)	0.142	5.32 (inactive)	1.46 (inactive)	2.14 (inactive)	0.738 (inactive)	-0.0433	-0.23 (inactive)	-0.0735 (inactive)	-1.48
CO[C@H]1COC(=O)CC=C[C@H](C)[C@@H](OC)COC(=O)CC=C[C@@H]1C	0.27	-0.909 (inactive)	0.786 (inactive)	-0.0885 (inactive)	-0.538	-0.227	2.03	0.621	1.32	1.32 (inactive)	0.0962	1.35 (inactive)	0.636 (inactive)	0.357 (inactive)	0.254 (inactive)	1.26	0.59 (inactive)	1.19 (inactive)	0.435
COC(=O)C1=C(C)N(Cc2ccccc2)c2c(C(=O)OC)c(C(=O)OC)c(C(=O)OC)c(=O)n2[C@@H]1c1ccccc1	0.191	-0.233 (inactive)	4.26 (inactive)	-1.23 (inactive)	0.125	0.0503	0.285	0.505	0.426	0.199 (inactive)	-0.0186	0.294 (inactive)	-1.61 (inactive)	0.012 (inactive)	-1.45 (inactive)	0.715	1.74 (inactive)	0.873 (inactive)	-0.0758
C=CCN(C(=O)C1N(c2ccc(CCO)cc2)C(=O)C2C(C(=O)O)C3C=CC21O3)C(C)(C)C (configuration not stated)	-0.505	-1.93 (inactive)	-0.623 (inactive)	-0.819 (inactive)	-2.01	-0.227	-3.07	-1.77	-1.34	2.75 (inactive)	0.0445	0.0302 (inactive)	-1.14 (inactive)	-1.43 (inactive)	-1.91 (inactive)	0.434	1.9 (inactive)	-1.46 (inactive)	0.845
COC(=O)C[C@H]1O[C@]2(C(=O)N(C)c3ccccc32)[C@@H](C)[C@@H]1[Si](C)(C)c1ccc(OC)cc1	0.259	-4.23 (inactive)	2.23 (inactive)	-1.58 (inactive)	0.781	0.138	0.639	0.236	0.661	2.42 (inactive)	-0.139	2.79 (inactive)	-1.17 (inactive)	-0.168 (inactive)	-2.34 (inactive)	1.11	0.0822 (inactive)	0.345 (inactive)	-0.451
Cc1ccc(S(=O)(=O)c2cc3oc2CC[C@@H](CO)NC(=O)N(C)Cc2cn(nn2)C[C@H](Cc2ccccc2)NC3=O)cc1	-0.0319	-0.0124 (inactive)	-0.332 (inactive)	-0.58 (inactive)	-0.183	-0.0335	0.285	0.501	0.0007	3.05 (inactive)	-0.234	28.3 (active)	13.3 (active)	0.208 (inactive)	2.03 (inactive)	0.533	0.644 (inactive)	0.743 (inactive)	0.648
CCCCCCc1nc(C2CC2)c(C)c2c1[Si](C(C)C)(C(C)C)OC2	-0.0534	-5.02 (inactive)	0.236 (inactive)	-0.75 (inactive)	-0.0332	-0.0494	0.277	0.305	0.0027	2.16 (inactive)	-0.196	2.89 (inactive)	0.176 (inactive)	-0.162 (inactive)	0.0166 (inactive)	3.38	-0.579 (inactive)	-0.404 (inactive)	-1.38
Cc1ccc(S(=O)(=O)N[C@H]2COC(=O)CC=C[C@H](C)COC(=O)N[C@@H](C)C(=O)CC=C[C@@H]2C)cc1	0.177	-1.67 (inactive)	1.6 (inactive)	-0.933 (inactive)	-0.184	-0.142	0.771	0.555	1.01	0.0157 (inactive)	-0.191	1.3 (inactive)	0.678 (inactive)	1.1 (inactive)	0.451 (inactive)	1.87	0.142 (inactive)	-1.45 (inactive)	-0.213
CN1CCC(CCCO)=CC1C1CC1 (configuration not stated)	0.0651	-3.2 (inactive)	-0.131 (inactive)	-1.36 (inactive)	-0.0672	-0.202	0.759	0.0677	1.23	1.08 (inactive)	-0.0984	-0.369 (inactive)	-1.58 (inactive)	-1.01 (inactive)	-1.9 (inactive)	0.591	0.575 (inactive)	-0.0075 (inactive)	0.0296
O=C(CS)NCCCCCNC(=O)[C@H]1C[C@H]2C(=O)N[C@@H](Cc3ccccc3)C(=O)N2[C@H]1c1ccc(O)cc1	0.252	-0.164 (inactive)	-0.809 (inactive)	-0.819 (inactive)	0.0842	0.0018	1.04	0.746	2.09	0.956 (inactive)	0.0371	6.87 (inactive)	-0.29 (inactive)	-1.1 (inactive)	-1.95 (inactive)	0.263	0.99 (inactive)	-0.205 (inactive)	0.0913
COC(=O)c1c(CC[C@@H](CO)NC(=O)N[C@H](Cn2cc(-c3cncn3C)nn2)C(C)C)oc(C(C)=O)c1C(=O)OC	0.0781	-3.48 (inactive)	1.01 (inactive)	-1.4 (inactive)	0.341	-0.282	0.422	0.368	0.75	2.49 (inactive)	-0.148	0.88 (inactive)	-0.0063 (inactive)	-0.181 (inactive)	-0.519 (inactive)	2.93	-1.33 (inactive)	0.591 (inactive)	-0.295
